Test results taken from the GenesisPotency data set.
The campaign covered roughly 290,000 compounds. About 3,000 (1%) were called active. Cut-off read from the data, not from the text of the source: active = inhibition mostly above about 36% (no sharp cut-off); inactive = mostly below about 34%. The full list was thinned out, with actives kept by preference.

biological target: T1, Nucleotide-binding oligomerization domain-containing protein 1, Homo sapiens (UniProt Q9Y239); assay: inhibition of NOD1-driven NF-kB reporter – cell-based, luminescence, uHTS, primary screen (AID 1578)
T1 sequence (whole entry): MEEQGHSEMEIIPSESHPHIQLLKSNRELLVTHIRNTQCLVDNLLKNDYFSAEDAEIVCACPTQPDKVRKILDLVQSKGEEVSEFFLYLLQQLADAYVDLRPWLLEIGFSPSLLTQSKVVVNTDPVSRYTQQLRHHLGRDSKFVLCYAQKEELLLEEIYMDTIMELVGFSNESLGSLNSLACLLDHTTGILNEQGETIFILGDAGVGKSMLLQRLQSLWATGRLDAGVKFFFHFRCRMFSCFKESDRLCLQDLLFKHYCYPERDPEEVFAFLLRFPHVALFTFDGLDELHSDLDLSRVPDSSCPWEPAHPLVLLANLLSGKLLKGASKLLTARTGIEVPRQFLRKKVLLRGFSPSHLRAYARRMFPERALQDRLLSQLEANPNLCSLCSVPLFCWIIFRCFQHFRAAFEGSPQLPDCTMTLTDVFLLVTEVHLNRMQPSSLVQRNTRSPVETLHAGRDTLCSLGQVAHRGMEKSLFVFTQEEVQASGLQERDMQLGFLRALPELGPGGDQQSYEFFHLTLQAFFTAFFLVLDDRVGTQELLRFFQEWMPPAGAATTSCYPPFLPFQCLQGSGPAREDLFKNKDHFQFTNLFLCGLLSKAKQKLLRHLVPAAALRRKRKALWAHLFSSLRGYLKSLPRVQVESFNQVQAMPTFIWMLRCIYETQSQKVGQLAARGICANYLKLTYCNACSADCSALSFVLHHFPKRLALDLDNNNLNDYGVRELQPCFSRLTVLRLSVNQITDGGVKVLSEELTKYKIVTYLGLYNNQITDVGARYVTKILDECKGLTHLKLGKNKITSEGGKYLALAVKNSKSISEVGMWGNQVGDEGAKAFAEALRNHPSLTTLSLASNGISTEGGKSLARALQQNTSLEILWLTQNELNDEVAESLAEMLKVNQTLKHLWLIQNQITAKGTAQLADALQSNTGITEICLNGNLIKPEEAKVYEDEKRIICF

outcome, active:
COc1ccc(/C=C2\Sc3ccc(C(=O)N4CCN(Cc5ccccc5)CC4)cc3N(C)C2=O)cc1OC
O=c1cc(C(F)(F)F)nc(SCc2cccc3ccccc23)[nH]1
COc1cccc(CN(C)C(=O)c2cc(COc3ccc4ncccc4c3)on2)c1
O=C(Oc1cc2oc(=O)cc(-c3ccccc3)c2cc1Cl)C1CCCCC1
COc1ccccc1NS(=O)(=O)c1cccc(NC(=O)c2sc3ccccc3c2Cl)c1
COc1ccc(-c2cc3nc(C)n(N)c(=O)c3s2)cc1
CCOC(=O)c1oc2ccc(S(=O)(=O)n3nc(-c4ccc(OC)cc4)cc3N)cc2c1C
c1ccc(C2=Nn3c(nnc3-c3ccncc3)SC2)cc1
Cc1c(C#N)c(NC(=O)CCl)n(Cc2ccccc2)c1C
COc1ccc2cc3c(N)nn(C(=O)c4ccc(F)cc4)c3nc2c1
COCCn1c(=S)[nH]c2cc(C(=O)N3CCCC(C)C3)ccc2c1=O (stereo not drawn)
Cc1ccccc1NC(=O)/C=C/c1ccc([N+](=O)[O-])s1
COc1ccc(-n2nnnc2S(=O)(=O)CC(=O)N2CCCCC2)cc1
CCCc1ccc(-c2c(C)sc(NC(=O)c3ccnn3C)c2C#N)cc1
COc1cccc2sc(Nc3nc(-c4ccccn4)cs3)nc12
O=C(/C=C/c1ccco1)Oc1cc(Br)cc(/C=N/NC(=O)c2ccccc2O)c1
COc1ccccc1N1CCN(C(=O)C2CCCN(S(=O)(=O)c3ccc4c(c3)oc(=O)n4C)C2)CC1 (stereo not drawn)
O=C(O)c1c(NC(=O)c2cccc3ccccc23)sc2c1CCC2
COc1cc(OC)c(N(C)S(=O)(=O)c2cccc(C(=O)OCC(=O)c3c[nH]c4ccccc34)c2)cc1Cl
O=C(Nc1ccc(C(F)(F)F)cc1)C1CCN(S(=O)(=O)c2ccc(N3CCCC3=O)cc2)CC1
CC[n+]1c(C=C2C=C(C)OC(C)=C2)sc2ccccc21.[Cl-]
N=C1S/C(=C\c2ccco2)C(=O)N1c1nccs1
O=S1(=O)C=C(Sc2nc3ccccc3s2)c2ccccc21
Cn1cc([N+](=O)[O-])c(C(=O)Nc2cc(Oc3ccccc3)cc([N+](=O)[O-])c2)n1
C/C(=N\NC(=O)c1cc(-c2cccs2)nc2ccccc12)c1ccccn1
CCCN(CC(=O)Nc1ccccc1C)C(=O)CCl
CC(=C/c1ccccc1)/C=N/n1c(-c2ccncc2)n[nH]c1=S
O=[N+]([O-])c1ccc(NC(=S)NCc2ccc(F)cc2)cc1
COc1cc(/C=C2\SC(=N)N(c3ccc(F)cc3)C2=O)ccc1O
COc1ccc(Nc2oc(COc3ccccc3OC)nc2C#N)cc1
COc1ccccc1NS(=O)(=O)c1cccc(-n2c(O)c(C=Nc3ccccc3C(=O)O)c3ccccc3c2=O)c1
COc1ccc(OC)c(CCNC(=O)Cn2nc(C)c3c(C)n(-c4ccc(C)cc4)nc3c2=O)c1
COCCn1c(C)cc(C(=O)COc2ccc(C)nc2[N+](=O)[O-])c1C
CCCN(CCC)c1ncnc2nc[nH]c12
Cc1ccc(NC(=O)O/N=C/c2c(C)nn(C(C)(C)C)c2C)cc1Cl
C(=N\Nc1nc2ccccc2s1)/c1ccccn1
Cc1scc(C(=O)N/N=C/c2ccc([N+](=O)[O-])o2)c1C
O=[N+]([O-])c1ccc(/C=N/N=C/c2ccc([N+](=O)[O-])o2)o1
O=C(N/N=C/c1ccc([N+](=O)[O-])o1)c1ccc2c(c1)OCO2
O=C(N/N=C/c1ccc([N+](=O)[O-])o1)c1ccccc1-n1cccc1
O=C(N/N=C/c1ccc([N+](=O)[O-])o1)c1ccccc1NS(=O)(=O)c1cccs1
Cc1nn(-c2cccc(Cl)c2)c2nc(C(F)(F)F)[nH]c(=O)c12
Cc1nn(-c2cc(C(F)(F)F)ccc2Cl)c2nc(C(Cl)(Cl)Cl)[nH]c(=O)c12
COc1cccc(N2CCN(c3ncnc4c3cnn4-c3ccc(C)cc3C)CC2)c1
COc1ccc(-c2n(CC(=O)OC3CC(C)CCC3C(C)C)c3ccccc3[n+]2C)cc1.[Cl-] (stereo not drawn)
Cc1csc(SCC(=O)Nc2cccc3nsnc23)n1
Cc1noc(C)c1CSc1nc2ccccc2nc1NS(=O)(=O)c1ccc(Cl)cc1
Cc1[nH]nc2ncc(C(=O)c3ccccc3O)cc12
Fc1ccc(CSc2nnc(-c3ccncc3)o2)cc1
Clc1ccc(CSc2nnc(-c3ccncc3)o2)cc1
O=c1cc(-c2ccccc2Cl)oc2c([N+](=O)[O-])c(O)cc(O)c12
O=C(CSc1nc2nc(-c3cccs3)cc(C(F)(F)F)c2c(=O)[nH]1)Nc1ccc(F)c(F)c1
CCOc1ccccc1NC(=O)CSc1nc2nc(-c3cccs3)cc(C(F)(F)F)c2c(=O)[nH]1
Cc1ccc(C)c(NC(=O)CSc2nc3nc(-c4cccs4)cc(C(F)(F)F)c3c(=O)[nH]2)c1
O=C(CSc1nc2nc(-c3cccs3)cc(C(F)(F)F)c2c(=O)[nH]1)Nc1c(F)c(F)c(F)c(F)c1F
O=c1cc(-c2ccccc2)nc2c(-c3ccccc3)c(C(F)(F)F)[nH]n12
COc1ccc(-c2c(C(F)(F)F)[nH]n3c(=O)cc(-c4ccccc4)nc23)cc1
CC(=O)/C=C/n1c(=S)oc2ccccc21
CC(C)CC(=O)/C=C/n1c(=S)oc2ccccc21
CCOC(=O)N1CCN(C(=O)C2CCCN(Cc3nc(-c4ccc(Cl)cc4)oc3C)C2)CC1 (stereo not drawn)
CC(=O)c1c(C)[nH]c(C(=O)OCC(=O)Nc2sc3c(c2C#N)CCCC3)c1C
Br.CC(=O)Nc1nc(C)c(-c2csc(Nc3ccc(O)cc3)n2)s1
COc1ccccc1Nc1nc(-c2sc(NC(=O)c3ccco3)nc2C)cs1
CC[C@H]1CN2CCc3cc(OC)c(OC)cc3[C@@H]2C[C@@H]1C[C@H]1NCCc2cc(OC)c(OC)cc21.Cl
O=C(NC(=S)N1CCN(c2ccc(C(F)(F)F)cc2[N+](=O)[O-])CC1)c1cccs1
O=C(NC(=S)N1CCN(c2ccc(Cl)cc2[N+](=O)[O-])CC1)c1cccs1
O=C(c1ccc2c(c1)CCN2S(=O)(=O)c1ccccc1)N1CCN(c2ccc(F)cc2)CC1
COc1cc(C2CC(c3cccs3)=NN2C(=O)CCl)ccc1OC(F)F (stereo not drawn)
COc1ccc(C2CC(c3cccs3)=NN2C(=O)CCl)cc1OC (stereo not drawn)
O=C(COc1ccc(C(=O)c2ccccc2)cc1)Nc1cccnc1
Cc1ccc(-n2ncc(Br)c(Br)c2=O)cc1
COc1cc(OC)nc(-n2ncc(Br)c(Br)c2=O)n1
Cc1cccc(/C=C(\c2nc3ccccc3[nH]2)S(=O)(=O)c2ccccc2)c1
O=S(=O)(/C(=C/c1ccc(C(F)(F)F)cc1)c1nc2ccccc2[nH]1)c1ccccc1
CC(C)c1ccc(/C=C(\c2nc3ccccc3[nH]2)S(=O)(=O)c2ccccc2)cc1
Cc1ccc(Cc2cnc(N3C(=N)SC(c4ccccc4)C3=O)s2)cc1 (stereo not drawn)
N=C1SC(c2ccccc2)C(=O)N1c1ncc(Cc2ccccc2)s1 (stereo not drawn)
N=C1SC(c2ccccc2)C(=O)N1c1ncc(Cc2ccccc2Cl)s1 (stereo not drawn)
CCOc1ccc2nc(SCc3ccc(CC(=O)O)cc3)c(C#N)cc2c1
CSc1nc2ccc(NS(=O)(=O)c3ccc4c(c3)OCCO4)cc2s1
Cc1nc2ccc(NS(=O)(=O)c3c(C)c(C)cc(C)c3C)cc2s1
Cc1nc2ccc(NS(=O)(=O)c3ccc4c(c3)OCCO4)cc2s1
O=C(CCl)Nc1cc(SCC(O)CO)cc([N+](=O)[O-])c1 (stereo not drawn)
COc1cccc(-c2nnc3n2N=C(C(C)(C)C)CS3)c1
COc1ccc(-c2csc(NC(=O)c3ccccc3NS(=O)(=O)c3ccc(C)cc3)n2)cc1
Cc1ccc(-n2nc3c(=O)n(C(C)C(=O)NCCc4cccs4)nc(C)c3c2C)cc1 (stereo not drawn)
CCOC(=O)c1ccc(NC(=O)c2ccc(C)c(S(=O)(=O)N3CCOCC3)c2)cc1
Oc1ccc(CCNc2ncnc3ccc(Cl)cc23)cc1
Fc1ccc(NC(=S)NNc2ncc(C(F)(F)F)cc2Cl)c(F)c1
Cc1ccc(N(Cc2cc(=O)[nH]c3ccccc23)C(=O)CCl)c(C)c1
Cc1sc2ncnc(Sc3nnnn3-c3ccc(Cl)cc3)c2c1C
CC(C)(C)C1CCC2(CC1)C(C#N)=C(SCC(=O)Nc1ccccc1)NC(=O)C2C#N (stereo not drawn)
O=C(Nc1nccs1)c1sc2cc(Cl)ccc2c1Cl
COCC1CCCN(C(=O)c2cc(COc3ccc4ncccc4c3)on2)C1 (stereo not drawn)
CN(c1ccccc1)S(=O)(=O)c1ccc(C(=O)Nc2nnc(-c3ccc(F)cc3)o2)cc1
CC1(C)N=C(N)N=C(N)N1c1ccc(OCCCOc2ccccc2)c(Cl)c1.CCS(=O)(=O)O
O=C(NC1CCCCC1)C(c1cccnc1)N(C(=O)CCl)c1cccc(Cl)c1 (stereo not drawn)
Cc1cccc(NC(=S)N/N=C/c2ccc([N+](=O)[O-])s2)c1
CSCc1nnc(NC(=O)c2ccc(S(=O)(=O)N(CC(C)C)CC(C)C)cc2)o1
Cc1ccc(-n2nc3c(=O)n(CC(=O)NC(C)CCc4ccccc4)nc(C)c3c2C)cc1 (stereo not drawn)
CC1=C(C(=O)OCc2ccc3c(c2)OCO3)C(c2ccc(Cl)cc2)NC(=O)N1 (stereo not drawn)
Nc1ncnc(N2CCc3ccccc32)c1[N+](=O)[O-]
COc1cccc(N2CCN(c3ncnc4c3[nH]c3ccc(F)cc34)CC2C)c1 (stereo not drawn)
